Reference: PubChem BioAssay (NCATS)
Values joined by “and” are separate entries in the source; they are usually repeats but may differ in a detail not shown here. Equal values may be shown once. Records with an inconclusive call do not appear. A call without a number means that no potency is given here. Active and inactive are the calls of the source. The call rests on the fitted dose curve; in most records, active means well fitted curve in the direction sought with a large enough effect; inconclusive means small, poorly fitted or top-dose-only effect, or another doubt; inactive means no such curve, though single readings can be large; an effect the other way counts as inactive or inconclusive.

Assay: Primary qHTS for inhibitors of nuclear receptor binding SET domain protein 2 (NSD2) in an isogenic RCH-ACV NSD2 p.E1099K mutant (9B) (AID 1645876)
Conditions: RCH-ACV NSD2 E1099K (9B) viability, CellTiter-Glo, 72 h; series mostly up to 44.9 µM
Further: nearly all actives have a fitted effect of over 70% in size.
Potency means the concentration at half of the fitted maximal effect.

Row | Compound | Potency
1 | O=C(OCC(COC(=O)c1cccnc1)(COC(=O)c1cccnc1)COC(=O)c1cccnc1)c1cccnc1 | inactive
2 | CCOC(=O)c1ccc(NC(=O)CN2CCCCC2)cc1 | inactive
3 | Oc1ccccc1 | inactive
4 | Cc1ccc(C(=O)C(=O)O)cc1C | inactive
5 | O=C1[C@@H]2[C@H]3CC[C@H](C3)[C@@H]2C(=O)N1CCCCN1CCN(c2ncccn2)CC1 | inactive
6 | CC(=O)OCC(=O)[C@@]1(O)CCC2C3CCC4=CC(=O)CC[C@]4(C)C3[C@@H](O)C[C@@]21C (some centres undefined) | inactive
7 | C/C(=N/NC(=O)c1ccncc1)C(=O)O | inactive
8 | Cc1ccc2c(Cl)cc(Cl)c(O)c2n1 | inactive
9 | Cc1ncc(CO)c(CO)c1O | inactive
10 | CCO[C@H](Cc1ccc(OCCc2ccc(OS(C)(=O)=O)cc2)cc1)C(=O)O | inactive
11 | CC[C@@]1(O)C(=O)OCc2c1cc1n(c2=O)Cc2c-1nc1ccccc1c2/C=N/OC(C)(C)C | inactive
12 | CCCCC(CC)CNC(=O)CC(C)OC(=O)CCC(=O)O (centres undefined) | inactive
13 | C/C(=N\O)[C@@H](C)NCC(C)(C)CN[C@H](C)/C(C)=N/O | inactive
14 | Nc1ncnc2nc[nH]c12 | inactive
15 | O=C(O)[C@H](O)[C@@H](O)[C@H](O[C@@H]1O[C@H](CO)[C@H](O)[C@H](O)[C@H]1O)[C@H](O)CO | inactive
16 | CCCC(=O)O[C@]1(C(=O)CC)CC[C@H]2[C@@H]3CCC4=CC(=O)CC[C@]4(C)[C@H]3[C@@H](O)C[C@@]21C | inactive
17 | CN1C(CSCC(F)(F)F)Nc2cc(Cl)c(S(N)(=O)=O)cc2S1(=O)=O (centres undefined) | inactive
18 | CN1CC(=O)N2[C@H](c3ccc4c(c3)OCO4)c3[nH]c4ccccc4c3C[C@@H]2C1=O | inactive
19 | C#CC(C)(CC)OC(=O)c1ccccc1C(=O)O (centres undefined) | inactive

Row | Compound | Potency
20 | Cc1ccc(C(C)OC(=O)C2(C)CCC(C(=O)O)C2(C)C)cc1 (centres undefined) | inactive
21 | C/C(=C1\CCOC(=O)S1)N(C=O)Cc1cnc(C)nc1N | inactive
22 | Cc1ccc(O)cc1 | inactive
23 | CC(C)(C)NCC(O)COc1ccccc1OCC1CCCO1 (centres undefined) | inactive
24 | CCOC(=O)c1ccc(OCCN2C[C@H](O)[C@@H](O)[C@H](O)[C@H]2CO)cc1 | inactive
25 | CC(C(O)c1ccccc1)N(C)CCOC(c1ccccc1)c1ccccc1 (centres undefined) | 16.3 µM (active)
26 | CC(=O)N(c1onc(C)c1C)S(=O)(=O)c1ccc(N)cc1 | inactive
27 | CCCCCCCCCCCCCCCCCCNC(=O)OC1CCN(C(=O)OC[C@H](COC(=O)N(Cc2cccc[n+]2CC)C(=O)c2ccccc2OC)OC)CC1 | 2.66 µM (active)
28 | COC(=O)C1=C(C)NC(C)=C(C(=O)OCCc2ccc(N3CCN(C(c4ccccc4)c4ccccc4)CC3)cc2)C1c1cccc([N+](=O)[O-])c1 (centres undefined) | inactive
29 | C[C@H]1C[C@@H]2[C@H]([C@@H](O)C[C@@]3(C)[C@H]2CC[C@]3(O)C(=O)CO)[C@@]2(C)C=CC(=O)C=C12 | inactive
30 | CC(=O)Nc1ccn(C2COC(COC(=O)c3ccccc3)O2)c(=O)n1 (centres undefined) | 10.6 µM (active)
31 | CC(=O)N(CC(O)CO)c1c(I)c(C(=O)NCCO)c(I)c(C(=O)NCC(O)CO)c1I (centres undefined) | inactive
32 | CCOC(=O)c1cc(=O)c2c(OCC(COc3cccc4oc(C(=O)OCC)cc(=O)c34)OC(=O)[C@@H](N)CCCCN)cccc2o1 | inactive
33 | O=C(O)[C@@H](O)[C@H](O)[C@H](O)[C@@H](O)C(=O)O | inactive
34 | COc1ccc(-n2nc(CCC(=O)N(C)O)cc2-c2ccc(Cl)cc2)cc1 | 8.41 µM (active)
35 | O=C1NCCN1CCN1CCC(c2cn(-c3ccc(F)cc3)c3ccc(Cl)cc23)CC1 | 3.76 µM (active)
36 | Cc1oc(=O)oc1COC(=O)[C@@H]1N2C(=O)[C@@H](NC(=O)[C@H](N)c3ccccc3)[C@H]2SC1(C)C | inactive
37 | C=CCOc1cc(Cl)ccc1C(=O)NCCN(CC)CC | inactive

Assay: Primary qHTS for inhibitors of nuclear receptor binding SET domain protein 2 (NSD2) in an RCH-ACV wild type WT cells (2C) (AID 1645877)
Conditions: RCH-ACV (leukaemia line) NSD2 WT (2C) viability, CellTiter-Glo, 72 h; series mostly up to 44.9 µM

Row | Compound | Potency
38 | O=C(OCC(COC(=O)c1cccnc1)(COC(=O)c1cccnc1)COC(=O)c1cccnc1)c1cccnc1 | inactive
39 | CCOC(=O)c1ccc(NC(=O)CN2CCCCC2)cc1 | inactive
40 | Oc1ccccc1 | inactive
41 | Cc1ccc(C(=O)C(=O)O)cc1C | inactive
42 | O=C1[C@@H]2[C@H]3CC[C@H](C3)[C@@H]2C(=O)N1CCCCN1CCN(c2ncccn2)CC1 | inactive
43 | CC(=O)OCC(=O)[C@@]1(O)CCC2C3CCC4=CC(=O)CC[C@]4(C)C3[C@@H](O)C[C@@]21C (some centres undefined) | 0.15 µM (active)
44 | C/C(=N/NC(=O)c1ccncc1)C(=O)O | inactive
45 | Cc1ccc2c(Cl)cc(Cl)c(O)c2n1 | inactive
46 | Cc1ncc(CO)c(CO)c1O | inactive
47 | CCO[C@H](Cc1ccc(OCCc2ccc(OS(C)(=O)=O)cc2)cc1)C(=O)O | inactive
48 | CC[C@@]1(O)C(=O)OCc2c1cc1n(c2=O)Cc2c-1nc1ccccc1c2/C=N/OC(C)(C)C | inactive
49 | CCCCC(CC)CNC(=O)CC(C)OC(=O)CCC(=O)O (centres undefined) | inactive
50 | C/C(=N\O)[C@@H](C)NCC(C)(C)CN[C@H](C)/C(C)=N/O | inactive
51 | Nc1ncnc2nc[nH]c12 | inactive
52 | O=C(O)[C@H](O)[C@@H](O)[C@H](O[C@@H]1O[C@H](CO)[C@H](O)[C@H](O)[C@H]1O)[C@H](O)CO | inactive
53 | CCCC(=O)O[C@]1(C(=O)CC)CC[C@H]2[C@@H]3CCC4=CC(=O)CC[C@]4(C)[C@H]3[C@@H](O)C[C@@]21C | inactive
54 | CN1C(CSCC(F)(F)F)Nc2cc(Cl)c(S(N)(=O)=O)cc2S1(=O)=O (centres undefined) | inactive
55 | CN1CC(=O)N2[C@H](c3ccc4c(c3)OCO4)c3[nH]c4ccccc4c3C[C@@H]2C1=O | inactive
56 | C#CC(C)(CC)OC(=O)c1ccccc1C(=O)O (centres undefined) | inactive

Row | Compound | Potency
57 | Cc1ccc(C(C)OC(=O)C2(C)CCC(C(=O)O)C2(C)C)cc1 (centres undefined) | inactive
58 | C/C(=C1\CCOC(=O)S1)N(C=O)Cc1cnc(C)nc1N | inactive
59 | Cc1ccc(O)cc1 | inactive
60 | CC(C)(C)NCC(O)COc1ccccc1OCC1CCCO1 (centres undefined) | inactive
61 | CCOC(=O)c1ccc(OCCN2C[C@H](O)[C@@H](O)[C@H](O)[C@H]2CO)cc1 | inactive
62 | CC(C(O)c1ccccc1)N(C)CCOC(c1ccccc1)c1ccccc1 (centres undefined) | 16.3 µM (active)
63 | CC(=O)N(c1onc(C)c1C)S(=O)(=O)c1ccc(N)cc1 | inactive
64 | CCCCCCCCCCCCCCCCCCNC(=O)OC1CCN(C(=O)OC[C@H](COC(=O)N(Cc2cccc[n+]2CC)C(=O)c2ccccc2OC)OC)CC1 | 2.66 µM (active)
65 | COC(=O)C1=C(C)NC(C)=C(C(=O)OCCc2ccc(N3CCN(C(c4ccccc4)c4ccccc4)CC3)cc2)C1c1cccc([N+](=O)[O-])c1 (centres undefined) | inactive
66 | C[C@H]1C[C@@H]2[C@H]([C@@H](O)C[C@@]3(C)[C@H]2CC[C@]3(O)C(=O)CO)[C@@]2(C)C=CC(=O)C=C12 | 26.6 nM (active) and 74.2 nM (active)
67 | CC(=O)Nc1ccn(C2COC(COC(=O)c3ccccc3)O2)c(=O)n1 (centres undefined) | 5.31 µM (active)
68 | CC(=O)N(CC(O)CO)c1c(I)c(C(=O)NCCO)c(I)c(C(=O)NCC(O)CO)c1I (centres undefined) | inactive
69 | CCOC(=O)c1cc(=O)c2c(OCC(COc3cccc4oc(C(=O)OCC)cc(=O)c34)OC(=O)[C@@H](N)CCCCN)cccc2o1 | inactive
70 | O=C(O)[C@@H](O)[C@H](O)[C@H](O)[C@@H](O)C(=O)O | inactive
71 | COc1ccc(-n2nc(CCC(=O)N(C)O)cc2-c2ccc(Cl)cc2)cc1 | 7.5 µM (active)
72 | O=C1NCCN1CCN1CCC(c2cn(-c3ccc(F)cc3)c3ccc(Cl)cc23)CC1 | 2.11 µM (active)
73 | Cc1oc(=O)oc1COC(=O)[C@@H]1N2C(=O)[C@@H](NC(=O)[C@H](N)c3ccccc3)[C@H]2SC1(C)C | inactive
74 | C=CCOc1cc(Cl)ccc1C(=O)NCCN(CC)CC | inactive
